Sampled rows, rich in hits. Any-hit rate of the full collection: about 1.7%.
GLP-1R inv ag = GLP-1 receptor (human) inverse agonism; HEK293 GLP-1R CRE-luciferase, luminescence, 24 h; GLP-1R form is constitutively active; Potency, µM (doses to about 38.3 µM), without a hit: top-dose activity change, negative = inhibition, actives largely listed as inhibitors; 410,000 compounds, 1.6% hits; note: % is set by controls: 0 for no effect and ±100 for the full control effect; nearly all actives have a fitted effect of over 55% in size
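Seeding at 200 cells/uL, 12 h culture, 24 hr compound treatment, then luciferase reagent and a luminescence read; cells are HEK293 stably expressing a constitutively active GLP-1R plus cAMP-responsive luciferase.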
RGS4 inh = blocks human RGS4-accelerated GTP hydrolysis; Transcreener GDP fluorescence polarization, RGS4-accelerated GTP hydrolysis; Potency, µM (titrated, usually from 114 µM), without a hit: at the top dose activity change, negative = inhibition, hits mostly inhibitors; 390,000 compounds, 0.039% hits; AID 504845; note: % is set by controls: 0 for no effect and ±100 for the full control effect; nearly all actives have a fitted effect of over 75% in size
Target sequence (P49798 whole entry, looked up): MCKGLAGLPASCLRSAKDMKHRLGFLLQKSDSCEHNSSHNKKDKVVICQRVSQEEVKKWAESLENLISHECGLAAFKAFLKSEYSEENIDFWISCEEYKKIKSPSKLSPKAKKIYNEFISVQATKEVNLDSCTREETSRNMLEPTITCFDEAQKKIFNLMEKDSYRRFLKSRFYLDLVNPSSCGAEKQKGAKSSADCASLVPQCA
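MLSMR compounds (23 nl, pin-transferred) preincubated 10 min at room temperature with a 500nM (2x) first reagent, then RGS4 at 900nM (2x) plus Transcreener GDP mix added; fluorescence polarization (620/688 nm) read before and after 90 min at 30 °C.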
GLP1R ag = activates the human GLP-1 receptor; Potency, µM (doses to about 45.6 µM), without a hit: at the highest dose activation, hits mostly activators; 380,000 compounds, 0.007% hits; P43220; HEK293 GLP-1R CRE-luciferase, luminescence, 4-6 h; cells express a hypersensitive GLP-1R form; note: % of control where 0% means no effect
PTHR1 agonist = activates the human parathyroid hormone receptor PTHR1; HEK293 GP2 PTHR1 cells, GloSensor cAMP luminescence, 1 h; AID 743266; Potency, µM (series often up to 115 µM), without a hit: top-dose activation, most hits filed as activators; 410,000 compounds, 0.075% hits; Q03431; note: nearly all actives have a fitted effect of over 55% in size
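HEK-293-derived GP2 cells expressing PTHR1 and a GloSensor cAMP reporter, 3,000/well, plated overnight, given luciferin plus IBMX (each 0.5 mM as added) for 1 h at 37 °C, then compound for 1 h at 37 °C. Luminescence was read after 15 min at room temperature.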
GLP1R cytotox = cytotoxicity in counter-screen for GLP-1R inverse agonists. HEK293 cAMP-luciferase reporter cells, luminescence, 24 h. Potency, µM (series often up to 38.3 µM), for the others: top-dose activity change, negative = inhibition, most hits filed as inhibitors. 410,000 compounds, 0.13% hits. AID 624418;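 note: loss of luciferase light is scored as toxicity; % is set by controls: 0 for no effect and ±100 for the full control effect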
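Quantitative HTS format, 1536 wells, 200 cells/uL seeded. Compounds: 23 nL, 24 h, 37 °C. Detection: luciferase reagent, luminescence at 12 min RT; decreased signal taken as cytotoxic.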
* marks the source's active call; other numbers are inactive results; i = inactive; ? = inconclusive; nt = no result shown; ! = not active in a repeat; [ ] = dose if it differs, or a comment. Calls come from the whole dose curve; as a rule, active = well fitted curve in the direction sought with a large enough effect; inconclusive = small, poorly fitted or top-dose-only effect, or another doubt; inactive = no such curve, though single readings can be large; an effect the other way counts as inactive or inconclusive. Potency is the fitted concentration of half-maximal effect.

SMILES | GLP-1R inv ag | RGS4 inh | GLP1R ag | PTHR1 agonist | GLP1R cytotox
COc1ccc(OC)c(CNC(=O)c2c(C)oc3ncn(C)c(=O)c23)c1 | 14.7% | -12.2% | nt | -15.2% | 8.1%
Cc1cc(OCC(=O)NCCCN(C)C)cc(C)c1Br | 2.82µM* | -40.5% | 0.5% | -11.8%[57.5 µM] | 13.6%
COc1ccc2[nH]c3c(c2c1)CCN1C(=O)C(CC(=O)NCC24CC5CC(CC(C5)C2)C4)C[C@H](C(=O)N(C(C)C)C(C)C)[C@@]31C (stereo not given in full) | 10µM* | -9.9% | -3.2% | -18.0% | 1.9%
O=C(COc1ccccc1-c1ccccc1)N/N=C/c1ccncc1 | ? | 20.3% | 8.1% | -44.6% | -6.7%
COc1ccccc1N1CCN(/N=C/c2ccc([N+](=O)[O-])cc2)CC1 | 5.1% | 7.7% | 4.4% | -35.9% | 7.9%
COc1ccc(-c2cc3c(=O)n(CC(=O)NCCCN4CCC(Cc5ccccc5)CC4)ncn3n2)cc1 | 2.24µM* | 8.7% | -0.1% | -52.9% | -0.8%
COC(=O)C1=CN(c2ccc(OC)cc2)C=C(C(=O)OC)C1c1cccc(F)c1 | ? | 8.3% | 3.9% | -8.6% | 99.3%
CCOc1cc(C(=O)NCC(C)(C)CNC(=O)c2cc(OCC)c(OCC)c(OCC)c2)cc(OCC)c1OCC | 10µM* | 3.3% | 0.6% | i | -13.1%
O=C(NCCc1ccccc1)c1ccc(CSc2nc3ccncc3n2Cc2ccc(F)cc2)cc1 | ? | -14.1% | nt | -24.5% | -20.4%
C[N+](C)(C)CC/C=C1/c2ccccc2CSc2ccccc21 | -4.6% | -5.6% | -4.8% | i | -9.2%
NC(=S)N/N=C/c1cccc(/C=N/NC(N)=S)c1 | 50.5% | -36.5% | 10.9% | i | -11.4%
COC(=O)c1ccccc1NC(=O)Nc1ccc(C(=O)N2CCCC2)cc1 | ? | -21.0% | -10.2% | -9.1%[57.5 µM] | -12.1%
Cc1nnc(NC(=O)c2ccc3ccccc3c2)o1 | 11.2µM* | 17.7% | 2.4% | -24.2%[57.5 µM] | -17.5%
COc1cccc(C2CC(c3c(-c4ccccc4)c4cc(Cl)ccc4[nH]c3=O)=NN2S(C)(=O)=O)c1OC (stereo not given) | ? | 12.5% | -18.2% | i | -4.4%
CC1CC(C)CN(c2ncnc3c2cnn3Cc2ccc(Cl)cc2)C1 (stereo not given) | 2µM* | -8.9% | -5.6% | i | 0.2%
COc1ccc(-c2nc3ccccc3n2Cc2ccc(Cl)cc2)cc1 | 10µM* | -20.9% | nt | i | -1.6%
FC(F)(F)c1cnc(COc2cc(Cl)cc(Cl)c2)c(Cl)c1 | -6.2% | 38.5% | 6.0% | i | 2.2%
CCOc1cccc(CN2CCCC(N3CCc4ccccc4C3)C2)c1O (stereo not given) | -22.3% | -16.8% | 7.5% | -23.3% | 1.3%
NC(=O)NC(=O)C(c1ccccc1)N1CCN(S(=O)(=O)c2ccc(Br)s2)CC1 (stereo not given) | ? | 4.6% | 7.9% | -10.5% | -19.3%
CCN(CC)S(=O)(=O)c1ccc(N/N=C/c2ccc(O)cc2)nc1 | 7.7% | -7.6% | 7.2% | -22.7% | -7.6%
O=C(CC(CC(=O)c1ccccc1)c1ccccn1)c1ccccc1 | 10µM* | 24.4% | 14.5% | -9.9% | -0.9%
CC1(c2ccc(OC(F)F)cc2)NC(=O)N(CC(=O)Nc2ccc(F)cc2)C1=O (stereo not given) | ? | 16.0% | 17.3% | -7.6% | -13.1%
Cc1cccn2cc(CSc3nnc(Nc4ccc(C(C)C)cc4)s3)nc12 | 10µM* | -7.2% | 4.7% | -16.8% | -10.6%
CCc1nc2c(cnn2-c2ccc(Cl)cc2)c(=O)n1-c1ccc(OC)cc1 | 11.2µM* | -25.6% | 2.5% | -10.6%[57.5 µM] | -8.0%
CC(NC(=O)CSc1nc2sc3c(c2c(=O)n1-c1ccccc1)CCCC3)c1ccccc1 (stereo not given) | 8.91µM* | 5.7% | 0.4% | i | -17.3%
N#Cc1nc(-c2ccc(OCc3ccccc3Cl)cc2)oc1N1CCCCCC1 | nt | 1.4% | nt | nt | nt
O=C(/C=C/c1ccc2c(c1)OCO2)NCCSCc1ccc(Cl)cc1 | 5.01µM* | 18.1% | 9.5% | -3.6%[57.5 µM] | -12.7%
CCN(CC)CCCNC(=O)CCC(=O)NNc1nc2ccccc2c2nc(C)nn12 | -6.5% | -7.5% | -6.3% | -13.9% | 7.94µM*!
